Data on 20 compounds can be found in PubChem BioAssay (Tox21).

“And” between values parts separate entries of the source, which are not always exact repeats. Equal entries are not always repeated. Results filed as inconclusive are left out. Some compounds were tested as several samples or in several runs, with calls that do not always agree. The source made the active and inactive calls. The call rests on the fitted dose curve; in most records, active means well fitted curve in the direction sought with a large enough effect in the repeat runs; inconclusive means weak or mixed curves; inactive means no such curve, though single readings can be large; an effect the other way counts as inactive or inconclusive.

Test [1] in a line: qHTS RealTime-Glo MT Cell Viability Assay in HepG2 cells - 40 hour (AID 1224870). Further: nearly all actives have a fitted effect of over 50% in size. The procedure, abridged:
(§1)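 HepG2 cells (600/well) mixed with RealTime-Glo MT reagent, settled 5 h at 37 C/5% CO2 before compound addition. Nonlytic NanoLuc luminescence from viable-cell prosubstrate reduction read repeatedly during 40 h treatment at 37 C.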
A general note: In qHTS, concentration-response curves come from the screen itself.

Test [2] can be described thus: A CellTox Green Cytotoxicity Assay to monitor cytotoxicity in HEK293 cells - 40 hour (AID 1224871). Further: nearly all actives have a fitted effect of over 45% in size. Further: potency means the concentration at half of the fitted maximal effect. Put shortly: (§2)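 Real-time, in one plate: 600 HEK293 cells/well with dead-cell DNA dye, pinned compound after 5 h, 37 C incubation over 40 h; viable cells give no appreciable fluorescence.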
The nature of test [3]: qHTS RealTime-Glo MT Cell Viability Assay in HEK293 cells - 16 hour (AID 1224872). Further: top concentration of the series differs between compounds; nearly all actives have a fitted effect of over 50% in size. Put shortly: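 Tox21 10K qHTS, HEK293, 600 cells/well, RealTime-Glo reagent co-dispensed with cells; 5 h preincubation, compound by pintool, 37 C, luminescence at 0–40 h.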
Test [4] is described as follows: qHTS RealTime-Glo MT Cell Viability Assay in HepG2 cells - 8 hour (AID 1224873). Further: nearly all actives have a fitted effect of over 55% in size. Put shortly: as §1
Test [5] can be described thus: qHTS RealTime-Glo MT Cell Viability Assay in HEK293 cells - 40 hour (AID 1224874). Further: nearly all actives have a fitted effect of over 50% in size. Further: potency means the concentration at half of the fitted maximal effect. Conditions: RealTime-Glo luminescence; max response: stronger effect = lower value. The procedure, abridged: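 Kinetic, non-lysing viability readout. Seed HEK293 (600/well) with reagent, incubate 5 h at 37 C/5% CO2, pin 23 nL compound in DMSO, incubate at 37 C, read luminescence at 0, 8, 16, 24, 32, 40 h.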

Test [6] is described as follows: A CellTox Green Cytotoxicity Assay to monitor cytotoxicity in HEK293 cells - 24 hour (AID 1224875). Further: series mostly up to about 77 µM; nearly all actives have a fitted effect of over 45% in size. The procedure, abridged: as §2
A short description of test [7]: A CellTox Green Cytotoxicity Assay to monitor cytotoxicity in HepG2 cells - 16 hour (AID 1224876). Further: nearly all actives have a fitted effect of over 45% in size. Put shortly: (§3)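 Cytotoxicity was tracked as dead-cell DNA fluorescence in HepG2 cells treated with test compounds at 37 C; each time-point value comes from one kinetic series spanning 0, 8, 16, 24, 32 and 40 h.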
Test [8] is described as follows: qHTS RealTime-Glo MT Cell Viability Assay in HepG2 cells - 32 hour (AID 1224877). Further: nearly all actives have a fitted effect of over 55% in size. Put shortly:
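Cells + NanoLuc/prosubstrate dispensed (600 cells/well) → 5 h at 37 C/5% CO2 → compounds in DMSO transferred → 40 h incubation at 37 C, luminescence read at 0, 8, 16, 24, 32, 40 h.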

Test [9] can be described thus: A CellTox Green Cytotoxicity Assay to monitor cytotoxicity in HepG2 cells - 24 hour (AID 1224878). Further: nearly all actives have a fitted effect of over 45% in size. Further: potency means the concentration at half of the fitted maximal effect. Put shortly:
as §3

Test [10] is described as follows: A CellTox Green Cytotoxicity Assay to monitor cytotoxicity in HepG2 cells - 40 hour (AID 1224879). Further: nearly all actives have a fitted effect of over 40% in size. Further: potency means the concentration at half of the fitted maximal effect. The procedure, abridged:
as §3
On the % scale 0 is the no-effect control and ±100 the full control effect.

Consider `FC(F)(F)c1ccc(Cl)cc1`, for which the compound was called inactive in test [1], in test [3], in [4] and in [8]. For the same compound, the Potency entry in test [2], in test [6], in test [7], in test [9] and in test [10] was “inactive” each time. Further, in [5], the max response was 3.01% (inactive) and 8.11% (inactive).
With `ClC(Cl)c1ccccc1`, the call in test [1], in [3], in test [4] and in [8] was inactive. For the same compound, the Potency result in [2], in test [6], in test [7], in test [9] and in test [10] was “inactive” each time. Further, the max response in test [5] is 4.95% (inactive) and 0.497% (inactive).
Take `CCCCC(CC)C(=O)Cl` (stereo not drawn): the result in test [1], in test [3], in test [4] and in [8] was inactive. In addition, the Potency result in [2], in [6], in test [7], in [9] and in test [10] was “inactive” each time. For the same compound, the max response in test [5] is 14.8% (inactive) and -0.733% (inactive).
Take `OCc1ccco1`: the call in test [1], in test [3], in test [4] and in [8] was inactive. The Potency result in test [2], in [6], in test [7], in test [9] and in test [10] was “inactive” in each case. For the same compound, the max response in test [5] is 1.99% (inactive) and 6.54% (inactive).
For the compound `CC(=O)/C=C/c1ccccc1`, the result in [1], in test [3], in [4] and in test [8] was inactive. Moreover, the Potency result in test [2], in test [6], in test [7], in [9] and in test [10] was “inactive” throughout. In test [5], the max response was 7.83% (inactive) and 3.04% (inactive) and 5.74% (inactive).
As for `C=CC#N`, the call in test [1], in test [3], in test [4] and in test [8] was inactive. Moreover, the Potency result in test [2], in [6], in [7], in test [9] and in test [10] was “inactive” in each case. Moreover, the max response in test [5] is -6.45% (inactive) and -0.644% (inactive).
Take `N#CN=C(N)N`: the call in test [1], in test [3], in test [4] and in test [8] was inactive. Moreover, the Potency entry in [2], in test [6], in [7], in test [9] and in test [10] was “inactive” in each case. Further, the max response in test [5] is 1.89% (inactive) and 5.69% (inactive).
Regarding `Nc1ccc([As](=O)(O)O)cc1`, the call in test [1], in [3], in [4] and in test [8] was inactive. The Potency result in [2], in [6], in test [7], in [9] and in [10] was “inactive” throughout. In test [5], the max response is 6.3% (inactive) and -4.26% (inactive) and 1.01% (inactive).
As for `CN1C(=O)CCS(=O)(=O)C1c1ccc(Cl)cc1` (stereo not drawn), the outcome in test [1], in test [3], in [4] and in test [8] was inactive. In addition, the Potency entry in test [2], in test [6], in test [7], in test [9] and in test [10] was “inactive” throughout. Besides, in test [5], the max response was 4.07% (inactive) and -0.966% (inactive).
For `CN(C)NC(=O)CCC(=O)O`, the compound was called inactive in test [1], in test [3], in test [4] and in test [8]. For the same compound, the Potency result in test [2], in test [6], in test [7], in test [9] and in test [10] was “inactive” throughout. Further, the max response in [5] is 2.52% (inactive) and 2.58% (inactive).
For `Cl/C=C/Cl`, the outcome in test [1], in test [3], in [4] and in [8] was inactive. Further, the Potency entry in test [2], in [6], in [7], in test [9] and in test [10] was “inactive” in each case. The max response in test [5] is -5.85% (inactive) and -1.58% (inactive) and 0.395% (inactive).
Regarding `CNC(=O)O/N=C(\SC)C(=O)N(C)C`, the compound was called inactive in test [1], in [3], in test [4] and in [8]. The Potency result in test [2], in [6], in test [7], in test [9] and in test [10] was “inactive” in each case. The max response in [5] was -3.21% (inactive) and 9.55% (inactive).
On to `CNC(=O)O/N=C/C(C)(C)SC`, for which the compound was called inactive in test [1], in test [3] and in [8]. The Potency result in test [2], in [6], in test [7], in test [9] and in test [10] was “inactive” each time. The max response in test [5] is 6.31% (inactive) and 4.21% (inactive).
As for `CNCC(O)c1ccc(O)cc1` (stereo not drawn), the compound was classed as inactive in test [1], in [3], in test [4] and in test [8]. Further, the Potency entry in test [2], in [6], in [7], in [9] and in test [10] was “inactive” each time. Besides, in test [5], the max response was 4.3% (inactive) and -3.08% (inactive).
Turning to `CCSC(=O)N1CCCCCC1`, the result in test [1], in [3] and in [8] was inactive. Further, the Potency result in [2], in test [6], in test [7], in [9] and in [10] was “inactive” each time. In addition, the Potency in test [5] was 12 µM (active). Besides, the max response in test [5] is 3.34% (inactive).
Regarding `Nc1ncc([N+](=O)[O-])s1`, the result in test [1], in [3], in [4] and in [8] was inactive. Besides, the Potency result in test [2], in test [6], in test [7], in [9] and in test [10] was “inactive” in each case. Further, the max response in [5] is 0.802% (inactive) and 3.01% (inactive).
Take `Cc1cc(O)ccc1Cl`: the compound was classed as inactive in test [1], in [3], in test [4] and in test [8]. The Potency result in test [2], in test [6], in test [7], in test [9] and in test [10] was “inactive” each time. Besides, the max response in test [5] is -0.728% (inactive) and -2.63% (inactive) and 0.546% (inactive).
Take `Sc1ccccc1`: the result in test [1], in test [3] and in test [8] was inactive. Also, the Potency result in test [2], in test [6] and in test [7] was “inactive” in each case. Besides, the Potency in test [5] is 39.4 µM (active); in test [9], “inactive and 43.6 µM (active)”; in test [10], “inactive and 43.6 µM (active)”. Also, the max response in [5] was 0.339% (inactive) and -2.23% (inactive) and -0.106% (inactive).
Turning to `O=S(=O)(O)OOS(=O)(=O)O`, the call in test [1], in [3], in test [4] and in test [8] was inactive. Also, the Potency result in test [2], in test [6], in test [7], in test [9] and in test [10] was “inactive” in each case. In addition, the max response in test [5] is 2.97% (inactive) [middle of 4 runs].
Regarding `Clc1cnc(Oc2ccc(Oc3ncc(Cl)cc3Cl)cc2)c(Cl)c1`, the call in test [1], in [3], in test [4] and in [8] was inactive. For the same compound, in test [2], the Potency was 24.5 µM (active). Also, the max response in test [5] was -4.51% (inactive) and -10.8% (inactive). For the same compound, the Potency result in [7], in [9] and in test [10] was “inactive” in each case.
